# USP28 block – inhibitors of human USP28 deubiquitinase. inhibition, % at 25 µM. purified USP28, Ub-rhodamine cleavage fluorescence, 30 min. Q96RU2. actives 3% (n = 47,000)
# USP30 block – human USP30 deubiquitinase inhibition; Q70CQ3; purified USP30, Ub-rhodamine cleavage fluorescence; inhibition, % at 25 µM; actives 5.3% (n = 47,000)
# USP17 block – blocks human USP17 ubiquitin-rhodamine cleavage | actives 6.5% (n = 47,000) | A8MUK1 | purified USP17, Ub-rhodamine cleavage fluorescence, 3 h | AID 1645855 | inhibition, % at 50 µM
# Target sequence (A8MUK1 whole entry, looked up): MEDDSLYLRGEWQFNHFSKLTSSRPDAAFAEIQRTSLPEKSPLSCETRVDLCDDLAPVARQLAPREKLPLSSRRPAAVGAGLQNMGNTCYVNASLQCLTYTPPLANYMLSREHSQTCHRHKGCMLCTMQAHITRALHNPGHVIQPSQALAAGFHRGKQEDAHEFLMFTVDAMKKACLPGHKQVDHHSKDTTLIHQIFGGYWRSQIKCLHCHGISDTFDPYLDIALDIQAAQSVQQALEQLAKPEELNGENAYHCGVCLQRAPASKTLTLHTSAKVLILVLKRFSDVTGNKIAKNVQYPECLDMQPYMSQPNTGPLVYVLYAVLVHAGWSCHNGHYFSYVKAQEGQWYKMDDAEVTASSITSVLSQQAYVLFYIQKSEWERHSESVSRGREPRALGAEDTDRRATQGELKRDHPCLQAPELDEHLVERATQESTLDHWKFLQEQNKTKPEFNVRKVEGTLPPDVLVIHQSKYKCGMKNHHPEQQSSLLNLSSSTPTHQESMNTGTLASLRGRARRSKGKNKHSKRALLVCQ
# USP8 block – inhibitors of human USP8 deubiquitinase. P40818. purified USP8, Ub-rhodamine cleavage fluorescence, 30 min. inhibition, % at 20 µM. actives 4.2% (n = 47,000). AID 1645853
# The depositor's hits bear a star; x = no result given. This is a sample that favours compounds with a hit; in the whole collection about 13% have one here. No stated cut-off is given here; in the data, active means inhibition above about 30%; inactive means the rest.
SMILES,USP28 block,USP30 block,USP17 block,USP8 block
O=C(NCc1ccccc1Cl)C1CCN(c2ccc(-c3ccccc3)nn2)CC1,5.8,41.1*,0.6,46.6*
Cn1c(SCC(=O)Nc2ccc(F)cc2F)nnc1-c1c[nH]c2ccccc12,4.5,17.0,26.7,21.7
CN1CCc2[nH]c3c(Cl)cccc3c2C1,4.1,-6.9,2.3,-0.3
Cc1c(OCc2ccccc2F)ccc2c1OC(C)(C)CC2=O,11.8,28.2,30.7*,18.6
CC(C)c1ccc(/C=C/C(=O)N2CCc3ccccc3C2)cc1,28.8,35.6*,53.8*,69.2*
O=C(c1ccc(S(=O)(=O)N2CCCCC2)cc1)c1nnc(-c2ccc(Cl)cc2)o1,11.3,30.0*,0.1,8.3
COC(=O)c1ccccc1NC(=O)Cn1c(=O)n(Cc2ccc(C(=O)NCc3ccco3)cc2)c(=O)c2ccccc21,-7.4,1.5,16.0,38.7*
N#Cc1cccc(NC(=O)N2CCC(c3nc4c(nnn4Cc4ccc(F)cc4)c(=O)[nH]3)CC2)c1,19.0,15.1,27.6,0.1
O=C(Nc1ccc(Br)cc1)c1cc(=O)[nH]c2ccccc12,15.1,34.8*,6.8,20.9
CCC(C(=O)Nc1c2c(nn1-c1ccc(Cl)cc1)CS(=O)(=O)C2)c1ccccc1 (configuration not stated),-0.1,12.3,37.6*,6.4
COc1ccccc1OCC(=O)Nc1cccc2ccc(C)nc12,4.4,33.8*,47.2*,4.2
Cc1c(Cl)cccc1NC(=O)c1oc2ccc3c(c2c1C)C(=O)CC1(CCCC1)O3,-6.2,-6.3,4.6,6.7
COc1ccccc1CNc1ncnc2c1CN(C1CCCNC1)C(=O)CN2C (configuration not stated),6.7,21.2,-3.7,-76.5
COc1ccccc1CC(=O)Nc1cnc(-c2ccc(C)cc2)nc1,2.5,-0.8,5.2,8.3
CCOc1ccccc1-c1nc(-c2cn(Cc3cccc(F)c3)nn2)no1,12.8,23.4,9.0,3.5
Cc1cc(C)nc(NC(=O)c2c(C)nc3sccn23)c1,x,x,31.1*,3.0
Cc1cccc(NCc2cc(=O)n3cccc(C)c3n2)c1C,-15.8,-133.8,-40.3,-6.4
Cc1cc2ccccc2n1CCNS(=O)(=O)c1ccc([N+](=O)[O-])cc1,15.0,-63.0,16.8,-134.7
COc1ccc(Cn2c(Oc3ccccc3C)nc3c2c(=O)n(C)c(=O)n3C)cc1,12.9,32.1*,27.0,23.3
Cc1nc(-c2ccc(NC(=O)N3CCN(c4ccccc4F)CC3)cc2)no1,-0.2,-8.0,0.1,-1.9
Cc1nc(-c2ccc(NC(=O)N3CCC(Cc4ccccc4)CC3)cc2)no1,39.5*,10.2,9.3,12.9
Cc1cc(C)cc(C(=O)N[C@@H](C)C(=O)N2CCC3(CC2)NCCc2[nH]cnc23)c1,-18.3,-40.4,-18.2,0.5
CCOC(=O)c1ccc(NC(=O)CSc2nnc(CNC(=O)c3cccs3)o2)cc1,4.4,18.4,49.7*,4.5
O=C(COC(=O)c1cn(-c2ccccc2)nc1-c1cccnc1)Nc1ccc(F)c(Cl)c1,5.8,22.5,3.2,19.6
COc1ccc(CCNC(=O)COc2ncnc3oc(C)c(C)c23)cc1OC,56.8*,-10.1,-2.4,0.5
SMILES,USP28 block,USP30 block,USP17 block,USP8 block
COc1ccc(-c2ocnc2C(=O)NCc2cccc(OC)c2)cc1,43.9*,23.2,21.7,10.7
C=C/C(C)=C/[C@@]1(C)SC(=O)C(C)=C1O,28.0,-17.1,26.3,41.0*
Cn1ncc2c(Nc3ccc(Cl)cc3)nc(NCCc3ccccc3)nc21,5.6,41.5*,36.5*,-0.7
Cc1ccc(-c2n[nH]c3c2CN(C(=O)c2ccncc2)CC3)cc1,3.7,19.6,10.9,1.8
COc1cccc(NC(=O)c2cc(-c3ccccn3)nc3ccccc23)c1,-30.0,-128.1,-22.9,-0.9
O=C1CCCC[C@]2(CN(C(=O)c3ccc(-n4cccn4)nc3)C[C@H]2c2ccc(F)cc2)N1,9.8,32.8*,-8.8,-18.6
CNc1cc(C)nc(C2COCCN2C(=O)Cn2nc(C)cc2C)n1 (configuration not stated),-3.1,-18.8,-1.9,0.6
CC(=O)N1CCc2c(sc(NC(=O)C3CC3)c2C(N)=O)C1,0.0,-15.9,27.8,49.5*
O=C(COc1nc2ccccc2nc1N1CCOCC1)Nc1ccc(F)cc1,7.0,38.4*,20.9,19.6
COc1cc(OC)c2c(C)c(CC(=O)N[C@@H](Cc3c[nH]c4ccccc34)C(=O)O)c(=O)oc2c1,-1.6,-1.0,7.9,0.6
COc1cc2c(cc1OC)-c1c(c(C(=O)N3CCCC3)nn1-c1ccccc1F)C2,76.4*,99.5*,75.6*,28.9
Cc1ccc(-n2nnc(C(=O)Nc3ccccc3F)c2C)cc1C,x,x,56.1*,2.1
COc1ccc(-n2nnc(C(=O)Nc3ccc(F)cc3F)c2C)cc1,-1.4,13.4,27.4,-5.0
Cc1ccc2nc(N3CCc4ccccc4C3)c3nncn3c2c1,33.6*,27.2,58.9*,44.7*
NC(=O)c1cccc(OCCOc2ccccc2)c1,15.1,48.6*,24.1,4.2
O=C(c1ccccc1)N1CCCC(c2nn(CCOc3ccccc3)c3nccnc23)C1 (configuration not stated),14.3,24.8,-3.3,-9.8
CSc1nc(N2CCOCC2)c2c3c(sc2n1)CN(C)CC3,-124.7,-418.0,-55.7,-123.5
CC(=O)c1ccc(NC(=O)CCc2c(C)c3c(C)nn(-c4ccccc4)c3n(C)c2=O)cc1,-3.4,-7.9,38.5*,1.1
CCn1cc(-c2cc(C(=O)N3CCC4(CC=CCOC4)CC3)on2)cn1,-3.7,6.7,0.1,-2.9
COc1ccc(N(CC(=O)NCCc2ccc(S(N)(=O)=O)cc2)S(=O)(=O)c2c(C)noc2C)cc1,3.9,-88.3,-5.5,-1.1
COC(=O)c1sc2cc([N+](=O)[O-])sc2c1NC(C)=O,-1.3,2.0,-15.3,-67.2
COc1cccc(N2CCN(c3ccc4nnc(CCC(=O)NCCN5CCCC5)n4n3)CC2)c1,-11.2,-1.6,-2.8,-7.0
CCOC(=O)N1CCC(NC(=O)CCn2c(=S)oc3ccccc32)CC1,16.8,34.1*,25.8,-8.8
O=C(Oc1ccc2c(c1)OCO2)C(c1ccccc1)c1ccccc1,18.9,13.0,15.1,31.3*
Cc1cc(NC(=O)c2cc(-c3cccnc3)n[nH]2)ccc1Br,48.3*,67.8*,32.9*,97.6*
COc1cccc(-c2ocnc2C(=O)Nc2ccc(C)cc2C)c1,14.4,33.6*,39.1*,3.2
CC(C)C[C@@H]1NC(=O)[C@H](Cc2ccccc2)N(C)C(=O)[C@H](C)NC(=O)c2ccccc2NC(=O)[C@H](Cc2ccc(O)cc2)N(C)C1=O,15.4,19.3,41.0*,8.9
CCCc1ccc(C(=O)[C@@H]2[C@@H](C(=O)c3cccs3)N3c4ccc(C)cc4C(C)=C[C@@H]3[C@@]23C(=O)Nc2ccccc23)cc1,-0.6,-69.2,12.2,66.7*
CN(C)S(=O)(=O)c1ccc(S(=O)(=O)NCCc2ccc3c(c2)OCO3)cc1,19.4,45.1*,16.2,-17.5
CC(C)c1nc2c(NC(=O)COc3ccccc3)cccn2n1,-14.4,-38.9,-15.6,-6.5

# Source: PubChem BioAssay (Buhrlage Lab, Dana-Farber Cancer Institute and Novartis Institutes for BioMedical Research (Cambridge, Mass))
